Reference: PubChem BioAssay AID1671202 (University of Kansas High Throughput Screening Laboratory, 2021)
“And” between values parts separate entries of the source, which are not always exact repeats. Equal values may be shown once. The campaign covered roughly 190,000 compounds. About 6,900 (3.6%) were called active. Rule as the data show it: active = inhibition above about 50%; inactive = the rest. This excerpt belongs to a sample that is enriched for actives. A structure can be active in one record and inactive in another.

Biological target: Huntingtin (Homo sapiens) (UniProt P42858)
Assay: mutant huntingtin-calmodulin interaction inhibitors – biochemical, AlphaScreen, primary screen (AID 1671202);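 also: 0% = both proteins with DMSO and 100% = one protein alone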
Settings: AlphaScreen His-mHTT/GST-CaM binding, luminescence; at 15 µM, stronger effect = higher value

Huntingtin (Homo sapiens), sequence (P42858 whole entry, looked up, stated change not applied): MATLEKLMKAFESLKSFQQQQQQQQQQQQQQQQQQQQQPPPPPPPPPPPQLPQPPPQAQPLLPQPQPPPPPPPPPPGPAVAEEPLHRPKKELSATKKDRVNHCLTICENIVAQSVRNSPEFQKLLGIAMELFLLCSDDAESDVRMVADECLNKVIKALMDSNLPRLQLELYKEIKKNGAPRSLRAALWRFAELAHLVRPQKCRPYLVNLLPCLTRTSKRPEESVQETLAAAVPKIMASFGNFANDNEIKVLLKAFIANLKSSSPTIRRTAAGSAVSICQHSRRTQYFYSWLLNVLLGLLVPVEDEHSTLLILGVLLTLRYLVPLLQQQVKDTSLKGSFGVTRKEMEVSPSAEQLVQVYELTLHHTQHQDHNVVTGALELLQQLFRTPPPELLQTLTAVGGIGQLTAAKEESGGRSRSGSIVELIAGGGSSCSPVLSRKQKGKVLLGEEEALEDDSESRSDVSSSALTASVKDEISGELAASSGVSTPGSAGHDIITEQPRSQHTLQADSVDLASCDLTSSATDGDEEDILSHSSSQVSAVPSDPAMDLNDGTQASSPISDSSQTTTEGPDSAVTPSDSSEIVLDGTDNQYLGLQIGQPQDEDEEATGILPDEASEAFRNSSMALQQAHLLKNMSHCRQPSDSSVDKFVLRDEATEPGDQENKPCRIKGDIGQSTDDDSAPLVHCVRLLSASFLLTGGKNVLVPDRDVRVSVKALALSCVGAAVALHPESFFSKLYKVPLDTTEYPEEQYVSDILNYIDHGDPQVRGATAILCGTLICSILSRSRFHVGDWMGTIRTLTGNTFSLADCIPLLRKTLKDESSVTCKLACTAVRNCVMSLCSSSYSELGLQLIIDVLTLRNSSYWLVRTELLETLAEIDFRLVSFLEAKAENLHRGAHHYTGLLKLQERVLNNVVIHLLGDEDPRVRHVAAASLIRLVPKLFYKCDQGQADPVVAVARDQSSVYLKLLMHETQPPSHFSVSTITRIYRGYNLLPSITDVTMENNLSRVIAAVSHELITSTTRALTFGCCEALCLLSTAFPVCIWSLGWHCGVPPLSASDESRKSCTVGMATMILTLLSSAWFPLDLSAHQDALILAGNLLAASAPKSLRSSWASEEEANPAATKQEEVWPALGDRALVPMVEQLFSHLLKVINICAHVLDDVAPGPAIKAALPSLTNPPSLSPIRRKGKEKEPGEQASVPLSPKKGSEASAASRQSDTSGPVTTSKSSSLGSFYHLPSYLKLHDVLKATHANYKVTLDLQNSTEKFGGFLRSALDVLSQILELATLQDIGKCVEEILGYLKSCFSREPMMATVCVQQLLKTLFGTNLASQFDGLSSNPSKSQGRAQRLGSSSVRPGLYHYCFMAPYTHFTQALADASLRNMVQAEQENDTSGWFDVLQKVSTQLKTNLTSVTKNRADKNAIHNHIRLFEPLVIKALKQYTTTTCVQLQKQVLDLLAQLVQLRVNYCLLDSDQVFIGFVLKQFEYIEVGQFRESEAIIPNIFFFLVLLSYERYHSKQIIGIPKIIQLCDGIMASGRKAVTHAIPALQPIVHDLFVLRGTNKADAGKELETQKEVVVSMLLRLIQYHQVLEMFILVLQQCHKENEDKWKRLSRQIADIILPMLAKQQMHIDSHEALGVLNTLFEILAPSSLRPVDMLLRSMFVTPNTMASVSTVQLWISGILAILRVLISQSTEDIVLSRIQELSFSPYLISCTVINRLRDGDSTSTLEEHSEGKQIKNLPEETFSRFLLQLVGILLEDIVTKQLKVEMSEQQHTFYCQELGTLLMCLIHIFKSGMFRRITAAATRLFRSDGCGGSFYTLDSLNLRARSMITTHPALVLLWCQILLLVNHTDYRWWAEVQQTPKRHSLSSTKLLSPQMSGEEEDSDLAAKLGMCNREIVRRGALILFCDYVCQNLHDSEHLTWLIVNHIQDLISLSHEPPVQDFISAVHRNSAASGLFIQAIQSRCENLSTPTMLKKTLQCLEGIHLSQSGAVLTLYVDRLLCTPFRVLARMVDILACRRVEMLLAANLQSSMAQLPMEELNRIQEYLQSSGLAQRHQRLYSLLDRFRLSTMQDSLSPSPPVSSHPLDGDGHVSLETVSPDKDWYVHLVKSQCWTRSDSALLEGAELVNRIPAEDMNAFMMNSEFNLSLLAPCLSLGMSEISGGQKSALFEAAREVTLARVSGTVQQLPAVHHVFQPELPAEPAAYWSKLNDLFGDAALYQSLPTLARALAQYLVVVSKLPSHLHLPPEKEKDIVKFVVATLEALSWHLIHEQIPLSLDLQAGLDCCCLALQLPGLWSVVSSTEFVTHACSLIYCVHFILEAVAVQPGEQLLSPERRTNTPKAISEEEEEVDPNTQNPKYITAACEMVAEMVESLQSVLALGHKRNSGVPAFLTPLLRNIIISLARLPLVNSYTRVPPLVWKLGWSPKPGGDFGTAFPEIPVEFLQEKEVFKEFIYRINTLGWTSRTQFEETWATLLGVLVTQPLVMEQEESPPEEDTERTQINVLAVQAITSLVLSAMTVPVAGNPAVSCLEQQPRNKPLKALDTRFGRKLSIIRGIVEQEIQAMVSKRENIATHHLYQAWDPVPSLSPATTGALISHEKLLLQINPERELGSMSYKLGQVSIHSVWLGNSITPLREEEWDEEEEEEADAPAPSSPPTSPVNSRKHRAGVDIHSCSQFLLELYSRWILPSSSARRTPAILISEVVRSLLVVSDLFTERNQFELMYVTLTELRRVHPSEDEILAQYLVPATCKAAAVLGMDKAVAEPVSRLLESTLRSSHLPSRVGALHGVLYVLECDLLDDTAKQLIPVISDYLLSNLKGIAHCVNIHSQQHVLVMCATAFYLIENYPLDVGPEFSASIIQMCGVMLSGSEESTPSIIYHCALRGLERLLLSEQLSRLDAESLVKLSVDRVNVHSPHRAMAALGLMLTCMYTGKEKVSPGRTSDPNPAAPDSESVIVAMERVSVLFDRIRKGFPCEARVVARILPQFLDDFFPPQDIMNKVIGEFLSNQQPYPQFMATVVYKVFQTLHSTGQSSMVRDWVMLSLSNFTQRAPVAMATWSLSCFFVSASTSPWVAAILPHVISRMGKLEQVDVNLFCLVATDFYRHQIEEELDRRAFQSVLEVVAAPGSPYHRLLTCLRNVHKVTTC

| Structure (SMILES) | inhibition |
| --- | --- |
| COc1ccc(-c2nnc(N3CCC(C(=O)NC4CCCCC4)CC3)o2)cc1 | 7.1% (inactive) |
| COc1ccc(C2SCCN2C(=O)c2cc3ccccc3oc2=O)cc1 (stereo not given) | 0% (inactive) |
| O=C(Nc1nc(-c2ccc([N+](=O)[O-])cc2)cs1)c1ccc(Cl)cc1 | 0.3% (inactive) |
| CC(C)C[C@@H](COc1ccccc1)N1CCN(CC(C)C)CCC1=O | 5.6% (inactive) |
| Cc1cccc(NC(=O)C2CCN(C(=O)c3ccc(F)cc3)CC2)c1 | -0.6% (inactive) |
| O=C(NCc1ccc2[nH]c3c(c2c1)CCCC3)C1CC1 | 7.3% (inactive) |
| Cc1ccc2cc3cc(C(=O)N(C)c4ccc(Br)cc4)oc3nc2c1 | -8% (inactive) |
| CCCCC(=O)Nc1n[nH]c(C)c1-c1ccc(Cl)cc1 | 2.8% (inactive) |
| N#Cc1nc(-c2ccco2)oc1N1CCN(C(=O)c2ccccc2F)CC1 | -5.8% (inactive) |
| CS(=O)(=O)c1ccc2nc(NC(=O)/C=C/c3ccccc3)sc2c1 | 76% (active) |
| Cc1cccc(NS(=O)(=O)c2ccc3nnc(C)n3c2)c1 | 5% (inactive) |
| COc1ccc(CNC(=O)C(=O)Nc2ccc(OC)cc2)cc1 | -2.2% (inactive) |
| O[C@@H]1C[C@H](c2ccccc2)N(Cc2cccs2)C[C@H]1n1cc(C2CC2)nn1 | 19.2% (inactive) |
| CC(=O)c1ccc(NC(=O)c2ccc(CN(c3ccc(C)c(C)c3)S(C)(=O)=O)cc2)cc1 | 3.8% (inactive) |
| COc1ccc(NC(=O)N2CCc3[nH]cnc3C2c2ccccc2)cc1OC (stereo not given) | 3.67% (inactive) |
| Cc1ccc2nc(NCc3ccccc3)c(C=Nc3ccccc3)c(=O)n2c1 | 6% (inactive) |
| COc1ccc(OC)c(Nc2nc(CC(=O)Nc3nc4ccccc4s3)cs2)c1 | 54.7% (active) |
| CCNC(=O)C1Cc2ccc(OC)cc2N2CCN(c3ccccc3OC)CC12 (stereo not given) | 47% (inactive) |
| Cc1cc(C)c(NC(=O)CNC(C)(C)C)c(C)c1 | -2.1% (inactive) |
| Cn1nccc1C(=O)N1CCCC1c1cccc(F)c1 (stereo not given) | -3.94% (inactive) |
| CC(=O)N1CCc2cc(N3CC(C(=O)Nc4ccc(C)cc4F)CC3=O)ccc21 (stereo not given) | -5.06% (inactive) |
| COc1ccc(-n2c3c(cc(C(=O)N4CCOCC4)c2=O)C(=O)CC(C)(C)C3)cc1 | -1% (inactive) |
| COc1ccc(-n2ncc3c(N4CCc5ccccc54)ncnc32)cc1 | 11% (inactive) |
| CCOc1ccccc1C1CC(c2ccccc2)Nc2nc(N)nn21 (stereo not given) | 18.6% (inactive) |
| O=C(Nc1ccc(Cl)cc1)c1ccc(N2CC3CC(C2)c2cccc(=O)n2C3)c([N+](=O)[O-])c1 (stereo not given) | 6% (inactive) |

| Structure (SMILES) | inhibition |
| --- | --- |
| C[C@H]1COc2cc(N3CCSCC3)ccc2S(=O)(=O)N1 | -12% (inactive) |
| CN(C)C(CNC(=O)Nc1ccc(Cl)cc1)c1ccco1 (stereo not given) | -16% (inactive) |
| COCC(=O)N1CCCN(c2nc3c(s2)c(C)nn3-c2ccc(C)cc2)CC1 | 45.2% (inactive) |
| Cc1nc(-c2ccc(N3CCN(C(=O)C4CCCO4)CC3)nc2)no1 (stereo not given) | -5.6% (inactive) |
| CC(C)n1c(C2CCN(S(=O)(=O)Cc3ccc(F)cc3Cl)C2)nc2ccncc21 (stereo not given) | 9.49% (inactive) |
| COc1ccc(C2=N/C(=C\c3cccc([N+](=O)[O-])c3)C(=O)O2)c(Br)c1 | 3% (inactive) |
| C=CCN(CC=C)S(=O)(=O)c1ccc(C(=O)Nc2c(C(N)=O)oc3ccccc23)cc1 | 15.2% (inactive) |
| O=C(C1COc2ccccc2O1)N1CC(c2nc(-c3cccc(C(F)(F)F)c3)no2)C1 (stereo not given) | 88.9% (active) |
| COc1cc2c(cc1OC)C(COc1ccc(F)cc1)N(C(=O)c1ccccc1F)CC2 (stereo not given) | 67% (active) |
| CCNc1cc(NCCNC(=O)c2cccc(F)c2)nc(C)n1 | -7.5% (inactive) |
| CC(C)NC(=O)N1CCCC(c2cccc(C(=O)NCc3ccc(Cl)cc3)c2)C1 (stereo not given) | 2.21% (inactive) |
| Cc1cccc(CNC(=O)CN2C(=O)C3CCCN3C(=O)c3cccc(C)c32)c1 (stereo not given) | -6.69% (inactive) |
| COc1ccc(-c2c(C)c3ccc(O)c(CN4CCCC4)c3oc2=O)cc1OC | 2.3% (inactive) |
| O=C(CC(C(=O)O)N1CCNCC1)Nc1ccc(OC(F)F)cc1 (stereo not given) | -16.1% (inactive) |
| Cc1nc(N)sc1-c1csc(Nc2cccc([N+](=O)[O-])c2)n1 | 91.9% (active) |
| O=C(CCS(=O)(=O)Cc1ccccc1F)NCCCN1CCCCC1 | 1% (inactive) |
| Cc1ccc(C)c(NC(=O)N2CCc3c(c(COCc4cccc(F)c4)nn3C)C2)c1 | 23.8% (inactive) |
| CC(=O)c1ccc(OCC(O)CN2CCN(c3ccccc3)CC2)cc1 (stereo not given) | 9.71% (inactive) |
| COC(=O)C(C)Oc1ccc2c(c1)OC(=Cc1ccccc1C)C2=O (stereo not given) | 0.9% (inactive) |
| CC1CCCC(Nc2ccc(N3C(=O)CCCC3=O)cc2[N+](=O)[O-])C1C (stereo not given) | 48% (inactive) |
| O=C1C2C3C=CC(C4CC34)C2C(=O)N1CC1CCCO1 (stereo not given) | 0.3% (inactive) |
| C=CCN1C=C(c2ccc3ccccc3n2)C(C#N)c2ccccc21 (stereo not given) | 15% (inactive) |
| CCC(=O)NCc1nc2c(n1CC)CN(S(=O)(=O)Cc1ccc(Cl)cc1)CC2 | 0.5% (inactive) |
| O=C(NCc1ccc(F)cc1)c1ccc2c(c1)NC(=O)C(N1CCCCC1)S2 (stereo not given) | -10% (inactive) |
| CCCNc1cc(N2CCCC(CCC(=O)Nc3cccc(C)c3C)C2)ncn1 (stereo not given) | -0.7% (inactive) |

| Structure (SMILES) | inhibition |
| --- | --- |
| Oc1cccc(N=Cc2cc(Cl)cc(Cl)c2O)c1 | 98% (active) |
| COc1ccc(S(=O)(=O)N2CCC(C(=O)N3CCOCC3)CC2)cc1OC | -0.7% (inactive) |
| O=C(CSCc1ccccc1Cl)NC1CCCCC1 | -5.4% (inactive) |
| COc1cccc(C2CC(c3cccc(Cl)c3)n3nc(N)nc3N2)c1 (stereo not given) | 30.3% (inactive) |
| COc1cc(/C=C(\C#N)c2nc3ccc(C)cc3[nH]2)c(Br)cc1O | 47.5% (inactive) and 79% (active) |
| CCOc1ccc(S(=O)(=O)Nc2ccccc2F)c2cccnc12 | 4% (inactive) |
| COc1ccccc1-c1nc(C2CCN(C(=O)c3cc4cc(Cl)ccc4[nH]3)CC2)no1 | 80.8% (active) |
| Cc1ccc(N2C(=O)C3C4c5ccccc5C(CO)(c5ccccc54)C3C2=O)cc1[N+](=O)[O-] (stereo not given) | 27% (inactive) |
| O=C1CCCC2=C1C(c1cccc(Br)c1)n1nc(-c3ccccc3)nc1N2 (stereo not given) | -1.86% (inactive) |
| COc1ccc(Cl)cc1NC(=O)C1CC(=O)N(c2ccc3c(c2)CCN3C(C)=O)C1 (stereo not given) | 2.25% (inactive) |
| CCCc1ccc(Oc2cn[nH]c2-c2ccc(OC)cc2O)cc1 | 51% (active) |
| COc1ccc(CCNC(=O)N2CC(c3nc(-c4ccccn4)no3)C2)cc1 | -18.5% (inactive) |
| Cc1ccc(N2CC(c3nnc(NC(=O)CCc4ccccc4)o3)CC2=O)cc1 (stereo not given) | 0.32% (inactive) |
| CCC(Sc1nc2n[nH]c(C)c2c(=N)n1-c1ccc(OC)cc1)C(=O)Nc1ccccc1OC (stereo not given) | 30% (inactive) |
| COc1ccccc1/C=C/CN1CCN(C)CC1 | -4.8% (inactive) |
| c1ccc2c(c1)CCN2c1nc(N2CCOCC2)c2n[nH]nc2n1 | 83.5% (active) |
| CCCCCCN1CCS(=O)(=O)N(Cc2ccc(C(F)(F)F)cc2)C(C(=O)OC)C1 (stereo not given) | -0.1% (inactive) |
| O=C(c1ccc2c(c1)OCO2)N1CCC(n2nc(-c3ccsc3)ccc2=O)CC1 | 98% (active) |
| COc1cccc(Nc2ncc3c(n2)CCN(Cc2ccc(F)c(F)c2)C3)c1 | 33.9% (inactive) |
| CC(=O)Nc1ccc(C(=O)N2CCN(c3cccc(Cl)c3)CC2)cc1 | 83.1% (active) |
| CCOC(=O)CCNC(=O)N1CCn2cccc2C1c1ccc(Cl)cc1 (stereo not given) | 82.4% (active) |
| Cc1sc2ncnc(N3CCN(c4ccccn4)CC3)c2c1-c1ccc(F)cc1 | 0.3% (inactive) |
| O=C(Nc1ccc(C(F)(F)F)cc1)N1CCc2[nH]cnc2C1c1ccncc1 (stereo not given) | 11.1% (inactive) |
| O=[N+]([O-])c1cc(S(=O)(=O)CCCN2CCOCC2)ccc1F | 97% (active) |
| Cc1ccc(NC2CC(=O)N(c3cccc(Cl)c3)C2=O)cc1 (stereo not given) | -2% (inactive) |

| Structure (SMILES) | inhibition |
| --- | --- |
| COc1cc(N2CN=c3s/c(=C\c4ccc([N+](=O)[O-])cc4)c(=O)n3C2)cc(OC)c1OC | 49% (inactive) |
| COc1ccc(O)c(C(=O)CC(=O)c2cccc(F)c2)c1 | 58.1% (active) |
| N#CC1=C(N)C(C#N)(C#N)C(c2ccc(C3C4CCCC=C4C(C#N)=C(N)C3(C#N)C#N)cc2)C2CCCC=C12 (stereo not given) | 81.2% (active) |
| Cn1nc(COc2ccccc2)c2c1CCN(C(=O)Nc1ccccc1F)C2 | 16.9% (inactive) |
| Cc1ccc(N2C(=O)C3C4C=CC(CC4)C3C2=O)cc1Cl (stereo not given) | -5% (inactive) |
| Cc1cc(C)c(Cc2c(C)nc3c(C(=O)NC4CCCC4)cnn3c2C)c(C)c1 | -6% (inactive) |
| CCCN1CCn2cc(C(=O)N3CCN(c4cccc(OC)c4)CC3)nc2C1 | 4.51% (inactive) |
| O=C(NCc1nnc2n1CCCC2)c1ccc2c(c1)OCO2 | -5.87% (inactive) |
| CCOc1ccc(/C=C2\CS/C(=C\c3ccc(OCC)cc3)C2=O)cc1 | 28% (inactive) |
| O=C(C[C@H]1C(=O)N(c2ccc(F)c(F)c2)C[C@@H]1Cc1ccccc1)Nc1ccccc1 | 52.3% (active) |
| CC(C)CNC(=O)C1CCN(c2nc3ccc(-c4ccncc4)nc3s2)CC1 | 4.07% (inactive) |
| COc1cc(/C=C2\C(=O)Nc3ccc(Br)cc32)ccc1O | 100% (active) |
| O=C(Cc1ccc2c(c1)OCO2)N1CCC(Oc2nc3ccccc3s2)CC1 | 61.1% (active) |
| O=C1CCN(Cc2ccccc2)CCN1[C@H](CSc1ccccc1)c1ccccc1 | 98.8% (active) |
| COc1ccccc1CC(=O)N1CCCn2nc(-c3ccc(C)cc3)cc2C1 | 37.9% (inactive) |
| Cc1cccc(CNC(=O)c2cc(C(C)C)n3nccc3n2)c1 | -134% (inactive) |
| COCCNC(=O)c1cn2cc(C)ccc2n1 | -7.5% (inactive) |
| Cc1ccc(C(=O)N2CCN(c3ccccc3)CC2)c(Cl)c1 | 2.2% (inactive) |
| CC(=O)c1ccc(OCC(O)CNC2CCCC2)cc1 (stereo not given) | -0.4% (inactive) |
| COc1cc(C2NC(C(=O)O)CS2)ccc1O (stereo not given) | -7% (inactive) |
| COc1ccc(C2NC(c3ccc(OC)c(OC)c3)C(C)C(=O)C2C)cc1OC (stereo not given) | 10% (inactive) |
| Cc1nc(NC(=O)Cc2csc(NC(=O)c3ncccn3)n2)sc1C | 98% (active) |
| O=C(Nc1cc([N+](=O)[O-])ccc1Cl)c1ncn[nH]1 | 4% (inactive) |
| Cc1cc(C)n(CC(=O)N2CCCC3(C2)Nc2cccnc2NC3=NC2CCCC2)n1 (stereo not given) | -1.34% (inactive) |
| Cn1nc(-c2nc(-c3cccc(F)c3)no2)c2c1CCN(C(=O)Cc1cccs1)C2 | 20.1% (inactive) |
